The nature of test [1]: Nuclear factor erythroid 2-related factor 2/antioxidant responsive element (Nrf2/ARE) small molecule agonists: qHTS cell viability counter screen in human keratinocytes (AID 1919968; active = well fitted curve in the direction sought with a large enough effect in the repeat runs; an effect the other way counts as inactive or inconclusive; also: nearly all actives have a fitted effect of over 55% in size; also: potency is read from the fitted curve at half-maximal effect). The gist of the method: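 In human HaCaT keratinocytes stably expressing an ARE-driven luciferase, compound exposure lasted 23 h at 37 C under 5% CO2. Viable cells are quantified with a protease-based fluorogenic reagent (CellTiter-Fluor) read 1 h after addition.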

Test [2] can be described thus: Nuclear factor erythroid 2-related factor 2/antioxidant responsive element (Nrf2/ARE) small molecule agonists: luciferase reporter gene qHTS assay in human keratinocytes (AID 1919969). Also: nearly all actives have a fitted effect of over 35% in size. Also: potency is read from the fitted curve at half-maximal effect.
The target of test [3] is Gonadotropin-releasing hormone receptor (Homo sapiens) (UniProt P30968). Briefly: Human gonadotropin-releasing hormone receptor (GnRHR) small molecule agonists, calcium flux assay in GnRHR-HEK293 cells (AID 1920063). Also: nearly all actives have a fitted effect of over 35% in size. Also: potency is read from the fitted curve at half-maximal effect. An outline of the steps:
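Intracellular calcium rise is the read-out: engineered human GnRHR HEK293 cells, dye-loaded, are exposed to DMSO-dissolved compounds and fluorescence at Ex/Em 480/540 is tracked for 3 min.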

Test [4] deals with KiSS-1 receptor (Homo sapiens) (UniProt Q969F8). Briefly: Human kisspeptin (KISS1R) small molecule agonists, calcium flux assay in KISS1R-HEK293 cells (AID 1920064; active = well fitted curve in the direction sought with a large enough effect in the repeat runs; an effect the other way counts as inactive or inconclusive; also: potency is read from the fitted curve at half-maximal effect). The gist of the method:
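Concentration-response testing used 15 concentrations in triplicate on human KISS1R-expressing HEK293 cells. Calcium-dependent fluorescence (Ex/Em 480/540) was followed kinetically for 3 min after compound transfer.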
For orientation: Calcium flux is commonly read through the fluorescence of an indicator in the cells.

Test [5] can be described thus: G protein-coupled receptor (GPCR) small molecule agonists, calcium flux assay: HEK293 wild type cell line counter screen (AID 1920065). An outline of the steps:
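Fluorescence intensity signals activation. After overnight (18 h) culture and a 1 h calcium dye load at 37 C, compounds are added by pin tool and the plate read at 480/540 nm for 3 min in 1 s steps.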

Test [6] can be described thus: p53 small molecule agonists, cell-based qHTS assay with rat liver microsomes: qHTS cell viability counter screen (AID 1963580). Also: nearly all actives have a fitted effect of over 45% in size. An outline of the steps:
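Counter screen for cytotoxicity under metabolic activation: rat liver microsomes and NADPH, 0.5 mg/mL final each, added with compounds to p53RE-bla HCT-116 cells; 16 h at 37 C, then ATP luminescence read.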
For orientation: qHTS replaces the single test concentration by a dilution series.

Test [7] in a line: cAMP Responsive Elements (CRE) small molecule agonists, cell-based qHTS assay (AID 1963590). Also: potency is read from the fitted curve at half-maximal effect. An outline of the steps:
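Compound exposure lasted 3 h at 37 C/5% CO2 in CRE-bla HEK 293T cells grown in assay medium with 10% dialyzed FBS and 25 mM HEPES. Reporter signal came from LiveBLAzer B/G FRET substrate, 2 h, room temperature.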

Test [8] addresses Beta-2 adrenergic receptor (Homo sapiens) (UniProt P07550). As to the kind of experiment: Adrenergic beta2 receptor (ADRB2) small molecule antagonists, cell-based qHTS assay (AID 1963592). Also: nearly all actives have a fitted effect of over 50% in size. Also: potency is read from the fitted curve at half-maximal effect. The gist of the method:
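Assay format: CHO-ADRB2 cells, 18-20hr seeding at 37C/5% CO2, then compound plus 1nM isoproterenol agonist mix for 0.5hr RT. Homogeneous time-resolved fluorescence cAMP detection after 1hr, expressed as 665/615 nm ratio.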

In test [9] the target is D(2) dopamine receptor (Homo sapiens) (UniProt P14416). As to the kind of experiment: Dopamine D2 receptor (DRD2) small molecule agonists, cell-based qHTS assay (AID 1963594). Also: nearly all actives have a fitted effect of over 35% in size. The gist of the method:
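HEK293 cells stably expressing DRD2 were cultured 24 h at 37 C, then given Ro20-1724 (0.1 mM final) and compounds for 10 min at room temperature. NKH477 (200nM) was then added for 30 min. cAMP was read by HTRF.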

Test [10] shares this target. Briefly: Dopamine D2 receptor (DRD2) small molecule antagonists, cell-based qHTS assay (AID 1963595; active = well fitted inhibition curve with a large enough effect in the signal ratio in the repeat runs, with a control signal flat; the % refers to the signal ratio). An outline of the steps: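 Antagonist mode in DRD2-HEK293 cells: after compound addition with 0.1 mM Ro20-1724, cells received quinpirole (12 nM) and NKH477 (200 nM) for 30 min at room temperature; HTRF cAMP read after 1 h detection.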
Test [11] in a line: p53 small molecule agonists, cell-based qHTS assay: qHTS cell viability counter screen (AID 1963581). Also: nearly all actives have a fitted effect of over 45% in size. Also: potency is read from the fitted curve at half-maximal effect. An outline of the steps: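 Luminescence from CellTiter-Glo, reflecting ATP content, serves as the cytotoxicity measure; it is taken after the 2 h reporter substrate step in HCT-116 p53RE-bla cells dosed for 16 h at 37 C.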
Test [12] can be described thus: p53 small molecule agonists, cell-based qHTS assay (AID 1963582; active = well fitted activation curve with a large enough effect in the signal ratio in the repeat runs, not every such curve was filed as active; the % refers to the signal ratio; also: potency is read from the fitted curve at half-maximal effect). The gist of the method: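 After plating, p53RE-bla cells sat 5 h in the incubator; compounds or DMSO vehicle were pinned in; a 16 h incubation at 37 C followed; FRET substrate was added and, 2 h later at RT, fluorescence was measured.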
Test [13] deals with 5-hydroxytryptamine receptor 2A (Homo sapiens) (UniProt P28223). As to the kind of experiment: 5-hydroxytryptamine receptor 2A (HTR2A) small molecule antagonists, cell-based qHTS assay (AID 1963586). Also: nearly all actives have a fitted effect of over 45% in size. An outline of the steps:
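CHO cells stably expressing human HTR2A were plated for 18 h at 37 C, then loaded with calcium dye for 1 h. Compounds were preincubated 5 min at room temperature before DOI (4 nM solution) was added. Kinetic fluorescence was read for 3 min.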

For test [14] the target is unchanged. Briefly: 5-hydroxytryptamine receptor 2A (HTR2A) small molecule agonists, cell-based qHTS assay (AID 1963587). Also: nearly all actives have a fitted effect of over 30% in size. Also: potency is read from the fitted curve at half-maximal effect. An outline of the steps: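 HTR2A-CHO cells, plated 18 h at 37 C/5% CO2, dye-loaded 1 h at 37 C; compounds in DMSO added by pin tool (agonist mode). Intracellular calcium flux read as kinetic fluorescence on FDSS over 2 min at 1 s intervals.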
For test [15], the target named is Muscarinic acetylcholine receptor M1 (Homo sapiens) (UniProt P11229). Briefly: Cholinergic receptor muscarinic 1 (CHRM1) small molecule antagonists, cell-based qHTS assay (AID 1963588). Also: nearly all actives have a fitted effect of over 40% in size. An outline of the steps: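 Compounds were tested at 15 concentrations in three independent runs. Dye-loaded CHRM1-CHO cells were exposed 5 min at room temperature before stimulation by acetylcholine added at 50nM. Intracellular calcium was read kinetically on FDSS for 3 min.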
Sequence of Muscarinic acetylcholine receptor M1 (Homo sapiens) (P11229 whole entry, looked up): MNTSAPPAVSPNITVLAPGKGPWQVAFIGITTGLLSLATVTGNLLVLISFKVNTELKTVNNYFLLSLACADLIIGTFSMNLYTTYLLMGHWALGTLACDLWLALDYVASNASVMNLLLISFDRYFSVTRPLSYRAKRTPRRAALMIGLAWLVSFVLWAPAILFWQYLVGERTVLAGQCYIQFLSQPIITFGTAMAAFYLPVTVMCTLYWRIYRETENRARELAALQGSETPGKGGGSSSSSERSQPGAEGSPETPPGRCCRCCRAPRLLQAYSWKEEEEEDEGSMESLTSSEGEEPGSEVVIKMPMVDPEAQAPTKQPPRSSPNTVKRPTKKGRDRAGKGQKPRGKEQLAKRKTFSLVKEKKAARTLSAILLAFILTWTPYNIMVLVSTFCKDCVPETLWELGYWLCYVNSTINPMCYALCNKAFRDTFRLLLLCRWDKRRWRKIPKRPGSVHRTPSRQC

Test [16] has the same target. Briefly: Cholinergic receptor muscarinic 1 (CHRM1) small molecule agonists, cell-based qHTS assay (AID 1963589). Also: nearly all actives have a fitted effect of over 35% in size. The gist of the method:
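Fluorescent calcium dye reports M1 activation in stably transfected CHO cells. Compounds, 15 concentrations, added after 1 h dye loading at 37 C; kinetic reading at 1 sec intervals.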

Test [17] is described as follows: p53 small molecule agonists, cell-based qHTS assay with rat liver microsomes (AID 1963578). An outline of the steps:
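Metabolic activation by rat liver microsomes and NADPH, each 0.5 mg/mL final, added right after compounds to p53RE-bla reporter cells (4,000/well, plated 5 h earlier). 16 h at 37 C, then LiveBLAzer substrate for 2 h at room temperature in the dark; fluorescence read-out.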

Test [18] in a line: p53 small molecule agonists, cell-based qHTS assay with human liver microsomes: qHTS cell viability counter screen (AID 1963579). Also: nearly all actives have a fitted effect of over 45% in size. Also: potency is read from the fitted curve at half-maximal effect. An outline of the steps:
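Metabolic activation used human liver microsomes and NADPH, both 0.5 mg/mL final, over 16 hours at 37 C on p53RE-bla cells (4,000/well). Cytotoxicity measured by CellTiter-Glo luminescence, 30 min at room temperature.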

Test [19] can be described thus: cAMP Responsive Elements (CRE) small molecule antagonists, cell-based qHTS assay (AID 1963591; active = well fitted inhibition curve with a large enough effect in the signal ratio in the repeat runs, not every such curve was filed as active; the % refers to the signal ratio). The gist of the method:
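Stimulation used NKH477 at a final 0.25 uM for 3 h in compound-treated CRE-bla HEK293T cells, seeded 18 h beforehand. Reporter activity was measured with LiveBLAzer B/G FRET substrate after 2 h at room temperature.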

The target in test [20] is Beta-2 adrenergic receptor (Homo sapiens) (UniProt P07550). Briefly: Adrenergic beta2 receptor (ADRB2) small molecule agonists, cell-based qHTS assay (AID 1963593).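 Also: CHO cells stably overexpressing human ADRB2.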 An outline of the steps:
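CHO cells stably over-expressing ADRB2 were plated overnight at 37C, then dosed with compounds plus a stimulation mix containing 100uM IBMX and 25uM Ro-20-1724 for 0.5hr at room temperature. cAMP was measured by HTRF competition, 1hr.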

SMILES strings stand for the structures. Unmarked numbers belong to inactive results. Results filed as inconclusive are left out. Calls of active or inactive are those of the source. Unless noted, calls follow the shape of the full dose curve.

Sequence of D(2) dopamine receptor (Homo sapiens) (P14416 whole entry, looked up): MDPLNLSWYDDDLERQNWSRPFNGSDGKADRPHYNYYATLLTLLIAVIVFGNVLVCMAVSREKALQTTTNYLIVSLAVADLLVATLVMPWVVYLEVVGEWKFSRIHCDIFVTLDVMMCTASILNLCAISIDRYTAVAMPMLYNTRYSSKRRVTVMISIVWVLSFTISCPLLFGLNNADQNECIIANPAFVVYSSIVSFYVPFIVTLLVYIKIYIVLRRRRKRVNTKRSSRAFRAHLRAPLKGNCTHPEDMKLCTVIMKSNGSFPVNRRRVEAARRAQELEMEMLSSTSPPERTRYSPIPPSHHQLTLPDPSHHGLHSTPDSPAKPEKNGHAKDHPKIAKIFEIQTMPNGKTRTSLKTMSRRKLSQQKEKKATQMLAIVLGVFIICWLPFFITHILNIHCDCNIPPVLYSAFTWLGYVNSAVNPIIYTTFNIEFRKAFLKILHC
Sequence of Beta-2 adrenergic receptor (Homo sapiens) (P07550 whole entry, looked up): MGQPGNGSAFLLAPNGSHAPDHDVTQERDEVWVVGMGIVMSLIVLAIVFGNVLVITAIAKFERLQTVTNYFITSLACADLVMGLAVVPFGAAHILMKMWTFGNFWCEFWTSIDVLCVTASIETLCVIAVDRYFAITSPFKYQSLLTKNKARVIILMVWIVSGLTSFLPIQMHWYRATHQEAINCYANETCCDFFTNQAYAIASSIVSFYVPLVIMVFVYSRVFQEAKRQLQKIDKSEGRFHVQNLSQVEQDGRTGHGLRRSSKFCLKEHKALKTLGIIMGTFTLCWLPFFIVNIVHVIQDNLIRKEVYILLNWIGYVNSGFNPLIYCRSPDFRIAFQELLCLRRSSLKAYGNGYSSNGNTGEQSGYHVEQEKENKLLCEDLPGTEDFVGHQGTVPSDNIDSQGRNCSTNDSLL
Sequence of 5-hydroxytryptamine receptor 2A (Homo sapiens) (P28223 whole entry, looked up): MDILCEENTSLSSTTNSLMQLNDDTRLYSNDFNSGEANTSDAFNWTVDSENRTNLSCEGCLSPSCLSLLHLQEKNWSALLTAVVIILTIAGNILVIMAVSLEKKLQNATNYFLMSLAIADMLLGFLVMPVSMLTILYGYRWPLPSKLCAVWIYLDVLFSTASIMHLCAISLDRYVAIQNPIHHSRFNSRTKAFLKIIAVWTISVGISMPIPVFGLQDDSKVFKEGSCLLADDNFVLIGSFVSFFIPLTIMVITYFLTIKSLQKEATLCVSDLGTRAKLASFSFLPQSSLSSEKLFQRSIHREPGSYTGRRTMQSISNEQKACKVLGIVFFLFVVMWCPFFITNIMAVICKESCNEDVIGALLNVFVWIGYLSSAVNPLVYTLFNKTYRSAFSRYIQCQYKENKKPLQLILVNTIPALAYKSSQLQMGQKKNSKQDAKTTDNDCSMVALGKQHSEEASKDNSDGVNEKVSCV
Sequence of Gonadotropin-releasing hormone receptor (Homo sapiens) (P30968 whole entry, looked up): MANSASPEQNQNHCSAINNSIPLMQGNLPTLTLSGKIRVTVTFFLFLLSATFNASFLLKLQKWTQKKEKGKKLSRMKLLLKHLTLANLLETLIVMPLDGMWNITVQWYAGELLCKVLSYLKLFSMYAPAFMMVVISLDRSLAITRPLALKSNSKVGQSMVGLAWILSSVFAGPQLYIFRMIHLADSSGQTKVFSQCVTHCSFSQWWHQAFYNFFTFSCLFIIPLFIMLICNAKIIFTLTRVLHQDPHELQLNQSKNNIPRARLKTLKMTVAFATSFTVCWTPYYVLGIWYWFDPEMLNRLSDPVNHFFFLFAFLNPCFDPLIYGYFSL
Sequence of KiSS-1 receptor (Homo sapiens) (Q969F8 whole entry, looked up): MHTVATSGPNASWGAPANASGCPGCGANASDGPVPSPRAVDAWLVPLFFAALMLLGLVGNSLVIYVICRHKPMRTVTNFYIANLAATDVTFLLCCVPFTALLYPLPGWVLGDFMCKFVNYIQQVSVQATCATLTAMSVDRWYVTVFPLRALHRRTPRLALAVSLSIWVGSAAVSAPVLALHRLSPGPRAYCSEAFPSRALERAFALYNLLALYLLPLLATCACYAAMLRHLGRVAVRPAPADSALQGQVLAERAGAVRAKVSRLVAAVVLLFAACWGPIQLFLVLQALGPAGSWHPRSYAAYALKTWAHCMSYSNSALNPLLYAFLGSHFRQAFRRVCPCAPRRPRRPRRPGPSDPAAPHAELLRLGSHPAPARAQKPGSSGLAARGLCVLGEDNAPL

With `Nc1nc(Cl)nc2c1ncn2[C@H]1C[C@H](O)[C@@H](CO)O1`, the Potency entry in [1], in [2], in test [3], in test [4], in [5] and in test [6] was “inactive” in each case. Also, the Potency entry in [8], in test [9] and in test [10] was “inactive” each time. The Potency in test [7] is 60.7 µM (active).

Turning to `CCn1nc(C(=O)O)c(=O)c2cc3c(cc21)OCO3`, the Potency result in test [1], in [2], in [3], in test [4], in test [5] and in test [11] was “inactive” each time. Further, the Potency entry in [12], in test [13], in test [14], in test [15], in test [16] and in test [8] was “inactive” each time. The Potency entry in [9] and in [10] was “inactive” in each case.

Take `O=[N+]([O-])c1cc(C2CCCCC2)c(O)c([N+](=O)[O-])c1`: the Potency in [1] was 19.3 µM (active); in test [2], 13.6 µM (active); in [3] it was 38.8 µM (active); in [18], 20.4 µM (active); in test [11], 20.4 µM (active). Besides, the Potency entry in test [4], in test [17], in test [13], in [15], in test [16] and in [9] was “inactive” in each case. For the same compound, the Potency entry in test [10] is “inactive”.

With `CCN(CC)c1ccc2c(c1)Oc1cc(N(CC)CC)ccc1C21OC(=O)c2ccccc21`, the Potency in [1] was 9.44 µM (active); in test [3] it was 19 µM (active); in test [4] it was 23.9 µM (active); in test [14] it was 21.3 µM (active). For the same compound, the Potency entry in test [2], in test [17], in test [18], in test [6], in test [12] and in test [13] was “inactive” throughout. Further, the Potency entry in test [15], in test [7], in test [19] and in test [10] was “inactive” throughout.

Regarding `O=C(O)CCc1nc(-c2ccccc2)c(-c2ccccc2)o1`, the Potency entry in test [1], in [2], in test [3], in [4], in test [5] and in [8] was “inactive” throughout. Besides, the Potency entry in [20], in test [9] and in test [10] was “inactive” throughout.

As to `COc1c2occc2c(OC)c2c(=O)cc(C)oc12`, the Potency entry in test [1], in test [2], in [3], in [4], in test [5] and in [6] was “inactive” each time. The Potency result in test [13], in test [14], in test [15], in test [16], in [7] and in test [8] was “inactive” each time. The Potency entry in [9] and in test [10] was “inactive” throughout.

As for `CO/N=C1\CN(c2nc3c(cc2F)c(=O)c(C(=O)O)cn3C2CC2)CC1CN` (centres undefined), the Potency result in test [1], in test [2], in test [3], in test [4], in test [5] and in test [6] was “inactive” throughout. In addition, the Potency entry in [13], in [14], in [15], in test [16], in test [19] and in test [9] was “inactive” in each case. For the same compound, the Potency entry in test [10] was “inactive”.

In the case of `O=C(Nc1cccc(C(F)(F)F)c1)c1cc(Br)cc(Br)c1O`, the Potency in test [1] was 7.7 µM (active); in [2], 9.69 µM (active); in test [18], 9.13 µM (active); in test [8], 61.1 µM (active). Also, the Potency entry in test [3], in test [4], in test [17], in test [13], in [14] and in [16] was “inactive” throughout. In addition, the Potency result in test [9] and in test [10] was “inactive” in each case.

As for `O=C[C@@H](O)[C@H](O)[C@H](O)CO`, the Potency result in test [1], in test [2], in test [3], in test [4], in [18] and in test [6] was “inactive” in each case. Further, the Potency result in test [11], in test [12], in test [13], in test [14], in [15] and in test [16] was “inactive” throughout. Besides, the Potency entry in [7], in test [19], in test [8], in [20], in test [9] and in test [10] was “inactive” each time.

As to `CCCCCCNC(=O)n1cc(F)c(=O)[nH]c1=O`, the Potency entry in test [1], in [2], in test [3], in test [4], in test [18] and in test [6] was “inactive” each time. Moreover, the Potency entry in test [7], in test [19], in test [8], in test [20], in [9] and in test [10] was “inactive” throughout. In addition, the Potency in [12] was 5 µM (active).

For the origin of these results see PubChem BioAssay (Tox21).
